From PubChem BioAssay (NCATS)
“And” between values parts separate entries of the source, which are not always exact repeats. Equal entries are not always repeated. Inconclusive results are not listed. Entries that show only a call come without a potency. A number with no mark means an inactive call. The source made the active and inactive calls. Calls follow the shape of the dose curve; as a rule, active = well fitted cell-killing curve with a large enough effect; inconclusive = small, poorly fitted or top-dose-only effect, or effect the other way; inactive = no such curve, though single readings can be large or run the other way.

Columns and labels:
[1] = Viability qHTS for spleen associated tyrosine kinase inhibitor (SYKi) naive MV4-11 cells (AID 1963823); also: nearly all actives have a fitted effect of over 40% in size
Summary of the method: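 SYK inhibitor-naive MV4-11 cells, 500 per well, exposed to compounds for 72 hr at 37 C, 5% CO2. Viability read as CellTiter-Glo luminescence after 10 min at room temperature.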

[2] = Viability qHTS for spleen associated tyrosine kinase inhibitor (SYKi) drug resistant MV4-11 cells (AID 1963824); also: nearly all actives have a fitted effect of over 35% in size
Summary of the method: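 SYK inhibitor-resistant MV4-11 AML cells, 500 per well, added to predispensed compounds and incubated 72 hr at 37 C, 5% CO2. Viability measured by CellTiter-Glo luminescence after 10 min at room temperature.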
Potency is read from the fitted curve at half-maximal effect.

SMILES | Potency [1] | Potency [2] | viability (% of control) [1] | viability, % of control [2]
CCOc1cc(CNC2CCCC2)cc(Cl)c1OCc1ccc(Cl)cc1 | 4.61 µM (active) | 5.8 µM (active) |  | 
C=CC1C(O[C@@H]2O[C@H](CO)[C@@H](O)[C@H](O)[C@H]2O)OC=C(C(=O)OC)C1Cc1nccc2c1[nH]c1ccccc12 (some centres undefined) | inactive | 3.99 µM (active) |  | 
CC1(C)OC(=O)C(OCC2CC2)=C1c1ccc(S(C)(=O)=O)cc1 | inactive | inactive |  | 
Cc1cc(-c2nncc3c(C(C)(C)C)c(OCc4ncnn4C)nn23)no1 | inactive | inactive |  | 
O=C(O)CC(CCc1ccccc1)OC1OC(CO)C(O)C(O)C1O (centres undefined) | inactive | inactive |  | 
CCN(CC)CCOc1ccc2c(c1)C(=O)c1cc(OCCN(CC)CC)ccc1-2 | 13.3 µM (active) | 9.44 µM (active) |  | 
O=C(O)c1ccnc2cc(-c3nc4ccccc4n3CCN3CCCCC3)sc12 | inactive | inactive |  | 
C=C1C(=O)O[C@@H]2C[C@@]3(C)CCCC(=C)[C@]3(O)C[C@H]12 | 5.8 µM (active) | 2.59 µM (active) |  | 
C=CC(=O)N1CCC[C@@H](n2nc(-c3cccc(C(=O)Nc4ccc(C(C)C)c(C)c4)c3)c3c(N)ncnc32)C1 | 1.46 µM (active) | 2.31 µM (active) |  | 
CCCC(CCC)C(=O)NCc1ccc2c(cnn2-c2ccccc2OC)c1 | 10.3 µM (active) | 8.2 µM (active) |  | 
CC1(N)CCN(c2cccnc2NC(=O)c2nc(-c3ncccc3C(F)(F)F)cnc2N)CC1 | 5.9 µM (active) | 11.8 µM (active) |  | 
C=C1CCC2C(C)(C)C(O)CCC2(C)C1CCC(C)CCO (centres undefined) | 9.04 µM (active) | 12.8 µM (active) |  | 
OCC1OC(Oc2cc(O)cc(/C=C/c3ccc(O)cc3)c2)C(O)C(O)C1O (centres undefined) | inactive | inactive |  | 
CC(=O)N[C@H]1[C@H](O[C@H]2CC[C@@]3(C)C(CC[C@]4(C)C3CC=C3C5CC(C)(C)CC[C@]5(C(=O)O)[C@H](O[C@@H]5O[C@H](CO)[C@@H](O)[C@H](O)[C@H]5O)C[C@]34C)C2(C)C)O[C@H](CO[C@@H]2OC[C@H](O)[C@H](O)[C@H]2O[C@@H]2OC[C@@H](O)[C@H](O)[C@H]2O)[C@@H](O)[C@@H]1O (some centres undefined) |  |  | 57% [at 9.25 µM] | 81.4% [at 9.25 µM]
C=C1C(=O)O[C@H]2/C=C(/C)[C@@H](OC(C)=O)C/C=C(\C)C[C@@H](OC(=O)/C(=C/C)COC(=O)/C(=C/C)CO)[C@@H]12 | 1.78 µM (active) | 1.59 µM (active) |  | 
COc1cc(-c2cc(-c3cccc(O)c3)cnc2N)cc(OC)c1OC | 11.6 µM (active) | 9.2 µM (active) |  | 
C=C(C(=O)OC)C1C(O)CC2(C)C(O)CCC(=O)C2C1O (centres undefined) | inactive | inactive |  | 
C=C1CC[C@@H]2C(C)(C)CCC[C@@]2(C)[C@@H]1CC/C(=C/C(=O)OC)COC(C)=O | inactive | inactive |  | 
CC(NC(=O)c1ccccc1N)C(=O)O (centres undefined) | inactive | inactive |  | 

SMILES | Potency [1] | Potency [2] | viability (% of control) [1] | viability, % of control [2]
OC[C@H]1O[C@@H](OC[C@H]2O[C@@H](OC/C=C/c3ccccc3)[C@H](O)[C@@H](O)[C@@H]2O)[C@@H](O)[C@@H]1O | inactive | inactive |  | 
CC(=O)O[C@]1(C(C)=O)CC[C@H]2[C@@H]3CCC4=CC(=O)CCC4=C3[C@@H](c3ccc(N(C)C)cc3)C[C@@]21C | 25.9 µM (active) | 20.6 µM (active) |  | 
CC1=C2CC(=O)C(C)CC/C=C(\C)CC2OC1=O (centres undefined) | inactive | inactive |  | 
C[C@@H]1O[C@@H](O[C@@H]2[C@@H](O)[C@@H](O)[C@H](O[C@@H]3[C@@H](O)[C@@H](O[C@]4(CO)O[C@H](CO)[C@@H](O)[C@@H]4OC(=O)/C=C/c4ccc(O)cc4)O[C@H](CO)[C@H]3OC(=O)/C=C/c3ccc(O)cc3)O[C@H]2C)[C@H](O)[C@H](O)[C@H]1O |  |  | 81.6% [at 9.25 µM] | 117% [at 9.25 µM]
Cc1ccc([C@@H]2O[C@H](CO)[C@@H](O)[C@H](O)[C@H]2O)cc1Cc1ccc(-c2ccc(F)cc2)s1 | 18.6 µM (active) | 16.6 µM (active) |  | 
COc1ccc(CN2CCN(C(c3ccc(F)cc3)c3ccc(F)cc3)CC2)c(OC)c1OC | 15 µM (active) and 14.6 µM (active) | 21.1 µM (active) and 16.4 µM (active) |  | 
CC1=C2C(=O)C=C(CO[C@@H]3O[C@H](CO)[C@@H](O)[C@H](O)[C@H]3O)[C@@H]2[C@H]2OC(=O)[C@H](C)[C@@H]2CC1 | inactive | inactive |  | 
CCCCOc1ccc(-c2cncc(C(=O)NCc3cccnc3N3CCOCC3)c2)cc1Cl | 18.4 µM (active) | 13 µM (active) |  | 
CC(C)=CCC[C@](C)(O[C@@H]1O[C@H](CO)[C@@H](O)[C@H](O)[C@H]1O)[C@H]1CC[C@]2(C)[C@@H]1[C@H](O)CC1[C@@]3(C)CC[C@H](O)C(C)(C)C3[C@@H](O[C@@H]3O[C@H](CO)[C@@H](O)[C@H](O)[C@H]3O)C[C@]12C (some centres undefined) | inactive | inactive |  | 
COc1cc(/C=C/C(=O)N2CCN(CC(=O)N3CCCC3)CC2)cc(OC)c1OC | inactive | inactive |  | 
CC(=O)O[C@H]1C[C@@H](O)C(C)(C)C2C[C@@H](OC(C)=O)[C@]3(C)C(CC[C@@]4(C)[C@H](c5ccoc5)OC(=O)[C@H]5O[C@]543)[C@]21C (some centres undefined) | inactive | inactive |  | 
C[C@@H]1CN(Cc2ncccn2)C[C@H]1c1nc2c(cnn2C2CCOCC2)c(=O)[nH]1 | inactive | inactive |  | 
CC1(C)CC[C@]2(C(=O)O[C@@H]3O[C@H](CO)[C@@H](O)[C@H](O)[C@H]3O)CC[C@]3(C)C(=CCC4[C@@]5(C)CC[C@H](O[C@@H]6O[C@H](C(=O)O)[C@@H](O[C@@H]7O[C@H](CO)[C@@H](O)[C@H](O)[C@H]7O)[C@H](O)[C@H]6O)C(C)(C)C5CC[C@]43C)C2C1 (some centres undefined) |  |  | 78.7% [at 9.25 µM] | 88% [at 9.25 µM]
CC1CC[C@]2(C(=O)O)CC[C@]3(C(=O)O)C(=CCC4[C@@]5(C)CC[C@H](O[C@@H]6O[C@H](CO)[C@@H](O)[C@H](O)[C@H]6O)C(C)(C)C5CC[C@]43C)C2C1C (some centres undefined) | inactive | inactive |  | 
CC1=CC(=O)CC(C)(C)C1CCC(C)O[C@@H]1O[C@H](CO[C@@H]2OC[C@@H](O)[C@H](O)[C@H]2O)[C@@H](O)[C@H](O)[C@H]1O (some centres undefined) | inactive | inactive |  | 
Nc1cc(C(F)(F)F)ccc1S | 21.1 µM (active) | 23.7 µM (active) |  | 
O=C1COc2nccc(-c3ccccc3F)c2CN1Cc1cc(C(F)(F)F)cc(C(F)(F)F)c1 | 11.6 µM (active) | 16.4 µM (active) |  | 
CC1=C(CC/C(C)=C/C(=O)O)[C@@]2(C)CCCC(C)(C)C2CC1=O (some centres undefined) | inactive | inactive |  | 
CC12CC34C=CC(=O)C(C)(CCC(=O)O)C3C(CC1C4)O2 (centres undefined) | inactive | inactive |  | 

SMILES | Potency [1] | Potency [2] | viability (% of control) [1] | viability, % of control [2]
C=C1C(=O)O[C@H]2CC(=C)[C@H]3CC[C@@](C)(O)[C@@H]3CC12 (some centres undefined) | 6.51 µM (active) | 4.11 µM (active) |  | 
Cc1cc(C(=O)Nc2cccc(C(=O)Nc3cccc(C(F)(F)F)c3)c2)on1 | inactive | inactive |  | 
CC(=O)O[C@@H]1CC[C@@]2(C)[C@H](CC[C@@H]3[C@@H]2C[C@H](OC(C)=O)[C@]2(C)[C@@H](C(C)=O)CC[C@@H]32)C1 | 8.2 µM (active) | 8.2 µM (active) |  | 
Cn1ncc(Cl)c1-c1cc(C(=O)N[C@H](CN)Cc2ccc(F)c(F)c2)oc1Cl | 2.59 µM (active) | 8.2 µM (active) |  | 
c1ccc(Cc2ncc3c(n2)CCNCC3)cc1 | inactive | inactive |  | 
COc1cc(C)c(C(=O)NC2C(C)OC(OC3CCC(C)C4C3C=C(C)C3/C(C)=C\CC/C(C)=C/C5(C)C=C(C(=O)O)C(C)CC56OC(=O)/C(=C(\O)C34C)C6=O)C(O)C2(C)O)c(O)c1 (centres undefined) |  |  | 82.6% [at 9.25 µM] | 77% [at 9.25 µM]
CC(C)C[C@@H]1NC(=O)[C@@H](Cc2ccccc2)NC(=O)C(CCCCCC(=O)C2CO2)NC(=O)[C@@H]2CCCCN2C1=O (some centres undefined) | 0.0252 µM (active) | 0.0126 µM (active) |  | 
O=c1nc(-c2ccccn2)sc2ccccc12 | 1.84 µM (active) | 2.59 µM (active) |  | 
CCC(CC)(NC(=O)C(C)C)C(=O)N[C@@H](CCCN=C(N)N)C(=O)NC1(C(=O)NC(c2ccc(F)cc2)c2ccc(F)cc2)CCCC1 | inactive | inactive |  | 
O=C1NCCSc2c1sc1ccc(O)cc21 | 2.59 µM (active) | 2.91 µM (active) |  | 
COc1cc(C2c3cc(O)c(OC)cc3CC(CO)C2CO)ccc1O (centres undefined) | inactive | inactive |  | 
Nc1nc(COC(=O)c2ccc([N+](=O)[O-])cc2)nc(Nc2ccccc2)n1 | inactive | inactive |  | 
O=C(O)c1ccnc(-c2cc(C(=O)NCCc3ccccc3)ccn2)c1 | inactive | inactive |  | 
COC(=O)C1(O)C(OC(C)=O)CCC2C3(CC(c4ccoc4)OC3=O)C(C)=CCC21C(=O)OC (centres undefined) | inactive | inactive |  | 
O=C(NC1CCN(CCCCC2(C(=O)NCC(F)(F)F)c3ccccc3-c3ccccc32)CC1)c1ccccc1-c1ccc(C(F)(F)F)cc1 | 2.59 µM (active) | 2.59 µM (active) |  | 
CC(CCc1ccc(O)cc1)O[C@@H]1O[C@H](CO[C@@H]2OC(CO)[C@H](O)[C@H]2O)[C@@H](O)[C@H](O)[C@H]1O (some centres undefined) | inactive | inactive |  | 
COC(O)(CC(C)C)C1Oc2cc(C)[nH]c(=O)c2O1 (centres undefined) | inactive | inactive |  | 
CN(C)c1ccc(Nc2c3ccc(NC(=O)CCN4CCCC4)cc3nc3cc(NC(=O)CCN4CCCC4)ccc23)cc1 | 5.17 µM (active) | 4.11 µM (active) |  | 
COC(=O)C1=COC(OC2OC(CO)C(O)C(O)C2O)C2C(COC(=O)/C=C/c3ccc(O)c(O)c3)C(O)C(O)C12 (centres undefined) | inactive | inactive |  | 
